Inconclusive results are not listed. Where a call stands in place of a potency, no number is given. The source made the active and inactive calls. Calls follow the shape of the dose curve; as a rule, active = well fitted curve in the direction sought with a large enough effect; inconclusive = small, poorly fitted or top-dose-only effect, or another doubt; inactive = no such curve, though single readings can be large or run the other way.
Assay: qHTS Assay for Rab9 Promoter Activators: Hit Validation Using Renilla Luciferase Read-Out
Details: Huh7 NPC1 promoter Renilla luciferase reporter, 24 h; series mostly up to 76.9 µM
How it was run: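 Huh7 cells stably carrying NPC promoter-luciferase, 1,500 cells/well, exposed to compound for 24 h at 37 deg C. Luminescence read 10 min after […] addition; validation of firefly-read primary hits.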
Potency is read from the fitted curve at half-maximal effect.

Compound	Potency
Cc1ccccc1NC(=O)CSc1ccc(-c2cccnc2)nn1	inactive
C=CCc1ccc(OCCOCCNCCOC)c(OC)c1	inactive
CC(C)(C)C(=O)NC(=S)Nc1ccccc1F	inactive
COc1ccccc1OCCCC(=O)NCc1ccco1	inactive
Cc1ccc(NC(=O)c2cccc(N3C(=O)CCC3=O)c2)nc1	inactive
CC1CCCN(C(=S)Nc2ccc(Nc3ccccc3)cc2)C1 (stereo not drawn)	inactive
CC(C)C1(CCNC(=O)c2cccs2)CCOC(C)(C)C1 (stereo not drawn)	inactive
Cc1noc(/C=C/N(C)C)c1S(=O)(=O)N1CCCC(C(=O)N2CCCCC2)C1 (stereo not drawn)	inactive
CC(=O)c1c(C)[nH]c(C(=O)Nc2cccc(S(=O)(=O)N(C)C)c2)c1C	26 µM (active)
CCCOC(=O)Cn1cnc2scc(-c3ccc(OC)cc3)c2c1=O	inactive
O=C(NCCSCc1c(F)cccc1Cl)c1ccc(CN2CCOCC2)cc1	inactive
Cc1nc(SCC(=O)NC(=O)NC(C)(C)C)nc(C)c1C	inactive
CCOC(=O)c1ccc(-c2nnc(-c3ccc(Cl)cc3Cl)o2)cc1	inactive
Cc1ccc(NC(=O)c2c(O)c3ccccc3n(C)c2=O)nc1	inactive
O=C(c1cc2cc([N+](=O)[O-])ccc2oc1=O)n1cccn1	inactive
COc1ccccc1CNC(=O)COc1ccc(C)cc1	inactive
O=C(CSc1nccn1Cc1ccco1)Nc1ccccc1F	inactive
COC(=O)Nc1nc2ccc(Br)cc2s1	inactive
O=C(CSc1nnc(-c2ccc([N+](=O)[O-])cc2)o1)Nc1ccccn1	inactive

Compound	Potency
CCOCC(=O)Nc1c(C(=O)Nc2ccc3c(c2)OCCO3)oc2ccccc12	inactive
O=CN1CCN(C(=O)c2ccccc2Cl)CC1	inactive
COc1ccc(C2(CNC(=O)/C=C/c3ccco3)CCCC2)cc1OC	inactive
CCCc1cc(C(=O)Nc2ccccc2SC)no1	inactive
CC(C)(C)C(=O)N/C(N)=N/c1nc2ccccc2o1	inactive
Cc1ccc(NC(=O)Nc2cccc3ccccc23)cc1	inactive
CC1CN(C(=O)c2ccncc2)CC(C)O1 (stereo not drawn)	inactive
COC(=O)CSc1nc2cc3c(cc2cc1C#N)OCO3	inactive
Cc1ccc2nc(Nc3ccc(Cl)cc3)c3nncn3c2c1	inactive
Cc1[nH]n(-c2cccc3ccccc23)c(=O)c1/C=N/c1sc2c(c1C#N)CCC2	inactive
O=C(NCCc1c[nH]c2ccccc12)C(=O)NCC(c1ccco1)N1CCN(c2ccccc2F)CC1 (stereo not drawn)	inactive
COc1ccc(NC(=O)Nc2ccc(Cc3ccncc3)cc2)cc1OC	inactive
O=C(NNC(=O)C1COc2ccccc2O1)c1ccccc1O (stereo not drawn)	inactive
CCOC(=O)c1cc2sccc2n1CC(=O)N1CCCc2ccccc21	inactive
O=C(COC(=O)c1ccc(-c2nnc(-c3ccccc3)o2)cc1)c1ccccc1	inactive
CC(=O)c1cccc(NC(=O)N2CCOCC2)c1	inactive
Cn1c(CCN2CCN(c3ccccc3)CC2)nc2cc(NC(=O)c3ccco3)ccc21	inactive
COc1ccc(/C=C\c2onc(C)c2S(=O)(=O)N2CCC(C(=O)NCCC(C)C)CC2)cc1	inactive
O=C(NC(=S)Nc1ccc(CN2CCCCC2)cc1)c1cc2ccccc2o1	inactive
